# Test results reported in PubChem BioAssay (Tox21).
# Unmarked numbers belong to inactive results. Inconclusive results are not listed. Entries that show only a call come without a potency. The source made the active and inactive calls. Unless noted, the call rests on the fitted dose curve; in most records, active means well fitted curve in the direction sought with a large enough effect in the repeat runs; inconclusive means weak or mixed curves; inactive means no such curve, though single readings can be large; an effect the other way counts as inactive or inconclusive.
# What was measured:
# [1] = target: Estrogen receptor (Homo sapiens) (UniProt P03372); test: qHTS assay to identify small molecule antagonists of the estrogen receptor alpha (ER-alpha) signaling pathway using the BG1 cell line in the presence of 0.1 nM 17-beta-estradiol (AID 1259244); further: nearly all actives have a fitted effect of over 50% in size; further: potency means the concentration at half of the fitted maximal effect
# How it was run: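 Cells: VM7Luc4E2, endogenous ER-alpha, 4x ERE-luc stable. Pre-culture 5 d, phenol red-free, charcoal-stripped FBS. Plated 24 h, compound + E2 0.1 nM final, 22 h 37C/5% CO2. Readout ONE-Glo luminescence.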
# [2] = qHTS assay to identify small molecule HDAC inhibitors (AID 1259364); further: top concentration of the series differs between compounds; nearly all actives have a fitted effect of over 45% in size
# How it was run: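 Luminescence from a cell-permeant luminogenic class I/II HDAC substrate reports endogenous deacetylase activity in intact HCT-116 cells treated with compounds for 2 h.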
# [3] = qHTS assay to identify small molecule HDAC inhibitors - cell viability counter screen (AID 1259365); further: series mostly up to about 92 µM; nearly all actives have a fitted effect of over 50% in size
# How it was run: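 After overnight seeding at 1,500 cells per well, wild-type HCT-116 cultures took up compounds in DMSO for 2hr at 37 C. Viable cell content came from luminescence with CellTiter-Glo.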
# [4] = qHTS assay to identify small molecule agonists of the sonic hedgehog signaling (Shh) pathway - cell viability counter screen (AID 1259366); further: nearly all actives have a fitted effect of over 50% in size
# How it was run: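 Same-well cytotoxicity read. Gli1-Luc reporter 3T3 cells; compounds 24hr, 37C/5% CO2; CellTiter-Fluor fluorescence.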
# [5] = qHTS assay to identify small molecule antagonists of the sonic hedgehog signaling (Shh) pathway - cell viability counter screen (AID 1259367); further: nearly all actives have a fitted effect of over 55% in size
# How it was run: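 After a 4 hr settling period, 3T3 Gli1-Luc cells were treated with DMSO-dissolved chemicals and conditioned medium, kept 24 hr at 37C in 5% CO2, and assayed for viability by CellTiter-Fluor fluorescence following 1 hr reagent incubation.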
# [6] = qHTS assay to identify small molecule agonists of the sonic hedgehog signaling (Shh) pathway (AID 1259368; calls by dose curve;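 further: NIH/3T3-derived 3T3Gli1-Luc cells carrying a stable Gli1-driven firefly luciferase reporter; series mostly up to about 92 µM; nearly all actives have a fitted effect of over 15% in size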)
# How it was run: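 3T3Gli1-Luc (NIH/3T3 clone, stable Gli1-Luc); 4 hr pre-incubation, then cpd in DMSO 24 hr, 37 C/5% CO2; luciferase reagent 30 min RT; luminescence.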
# [7] = qHTS assay to identify small molecule antagonists of the sonic hedgehog signaling (Shh) pathway (AID 1259369; calls by dose curve; further: nearly all actives have a fitted effect of over 45% in size; further: potency means the concentration at half of the fitted maximal effect)
# How it was run: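 3T3Gli1-Luc, conditioned-medium-stimulated, 24hr cpd, 37C/5% CO2; Gli1-driven firefly Luc luminescence after 30min RT with luciferase reagent. Cells plated 4hr before cpd.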
# [8] = qHTS assay to identify small molecule agonists of the androgen receptor (AR) signaling pathway in the presence of an antagonist - cell viability counter screen (AID 1259379);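 further: MDA-kb2 human breast cancer cells carrying an MMTV luciferase reporter; series mostly up to about 92 µM; nearly all actives have a fitted effect of over 25% in size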
# How it was run: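 Cells: MDA-kb2 (MMTV-luc, AR and GR elements), 3,000/well, 5 hr settle. Added: nilutamide 3.0uM final, then compounds (15 conc.). Incubation: 16 hr, 37C, no CO2. Read-out: CellTiter-Fluor, 1 hr, fluorescence.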
# [9] = qHTS assay to identify small molecule agonists of the estrogen receptor beta (ER-beta) signaling pathway - cell viability counter screen (AID 1259380); further: nearly all actives have a fitted effect of over 30% in size; further: potency means the concentration at half of the fitted maximal effect
# How it was run: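 HEK293T ER-beta-UAS-bla; 2% CS-FBS; 6 hr pre-plate, 16 hr cpd at 37C/5% CO2; LiveBLAzer read first, then CellTiter-Glo 30 min RT, luminescence.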
# [10] = qHTS assay to identify small molecule antagonists of the estrogen receptor beta (ER-beta) signaling pathway - cell viability counter screen (AID 1259382); further: nearly all actives have a fitted effect of over 55% in size; further: potency means the concentration at half of the fitted maximal effect; on activity change, negative = cytotoxicity: series mostly up to about 92 µM
# How it was run: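 Cells: ER-beta-UAS-bla HEK293T, 2,000/well, 2% CS-FBS, 6 hr settle. Cpd + E2 (1nM final), 16 hr, 37C/5% CO2. Bla FRET substrate 2 hr RT, then CellTiter-Glo 30 min RT, luminescence.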
# [11] = target: Estrogen receptor (Homo sapiens) (UniProt P03372); test: qHTS assay to identify small molecule agonists of the estrogen receptor alpha (ER-alpha) signaling pathway in the presence of an antagonist (AID 1259383; calls by dose curve; further: top concentration of the series differs between compounds; nearly all actives have a fitted effect of over 15% in size)
# How it was run: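 VM7Luc4E2, endog. ER-alpha + 4×ERE-luc; charcoal-stripped FBS, phenol red-free, 5 d; 24hr plating; +10.0nM ICI-182,780 (final); cpds 15 conc, 22hr, 37C/5% CO2; ONE-Glo luminescence.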
# [12] = qHTS assay to identify small molecule agonists or antagonists of the thyroid stimulating hormone receptor (TSHR) signaling pathway - wild type cell line counter screen (AID 1259384; calls by dose curve)
# How it was run: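 Wild-type HEK293 cells were plated 18 h at 37 C/5% CO2, pin-dosed with compound plus Ro20-1724 medium, held 30 min at room temperature, then given cAMP-d2 and anti-cAMP-cryptate; fluorescence was read after 1 h. Fifteen concentrations, triplicate.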
# [13] = target: Thyrotropin receptor (Homo sapiens) (UniProt P16473); test: qHTS assay to identify small molecule antagonists of the thyroid stimulating hormone receptor (TSHR) signaling pathway (AID 1259385; calls by dose curve; further: nearly all actives have a fitted effect of over 20% in size)
# How it was run: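 TSHR-HEK293 cells were plated and held 18 h at 37C/5% CO2, then given compound plus Ro20-1724 and stimulated with TSH at 1.5 ng/mL final. After 30 min at room temperature, cAMP was detected with cAMP-d2/anti-cAMP-cryptate (1 h) by fluorescence.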
# [14] = qHTS assay to identify small molecule agonists of the estrogen receptor alpha (ER-alpha) signaling pathway in the presence of an antagonist - cell viability counter screen (AID 1259386);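 further: series mostly up to about 92 µM; cells exposed to compounds for 22 h at 37 °C before the viability read; nearly all actives have a fitted effect of over 30% in size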
# How it was run: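 VM7Luc4E2, stripped-serum pre-culture 5 d; 24hr plating; +ICI-182,780 10.0nM final; cpds 15 conc, 22hr, 37C/5% CO2; CellTiter-Fluor added at 21hr, fluorescence 1hr later.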
# [15] = target: Progesterone receptor (Homo sapiens) (UniProt P06401); test: qHTS assay to identify small molecule agonists of the progesterone receptor (PR) signaling pathway (AID 1346784; calls by dose curve; further: nearly all actives have a fitted effect of over 30% in size)
# How it was run: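 Compounds were tested for PR agonism in HEK 293T cells bearing a beta-lactamase gene under UAS control. Treatment lasted 16 hr at 37C; signal came from fluorescence of a FRET substrate.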
# [16] = target: Progesterone receptor (Homo sapiens) (UniProt P06401); test: qHTS assay to identify small molecule antagonists of the progesterone receptor (PR) signaling pathway (AID 1346795; active means well fitted inhibition curve with a large enough effect in the signal ratio in the repeat runs, not every such curve was filed as active; the % refers to the signal ratio; further: potency means the concentration at half of the fitted maximal effect)
# How it was run: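 In HEK293T cells bearing the PR-UAS-bla reporter, compound effects on promegestone-driven (1 nM) beta-lactamase expression are assessed after 16 hr using a fluorescent FRET substrate incubated 2 hr at room temperature.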
# [17] = target: Androgen receptor (Homo sapiens) (UniProt P10275); test: qHTS assay to identify small molecule agonists of the androgen receptor (AR) signaling pathway in the presence of an antagonist (AID 1259381; calls by dose curve; further: nearly all actives have a fitted effect of over 15% in size; further: potency means the concentration at half of the fitted maximal effect)
# How it was run: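 MDA-kb2 cells, 3,000/well, rested 5hr at 37C/0% CO2 → nilutamide 3.0uM final or buffer → compounds, 15 conc. → 16hr at 37C → ONE-Glo, 30min RT → luminescence.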
# [18] = target: Estrogen receptor beta (Homo sapiens) (UniProt Q92731); test: qHTS assay to identify small molecule agonists of the estrogen receptor beta (ER-beta) signaling pathway (AID 1259377; active means well fitted activation curve with a large enough effect in the signal ratio in the repeat runs, not every such curve was filed as active; the % refers to the signal ratio)
# How it was run: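 Read-out: beta-lactamase FRET fluorescence. Cell line: ER-beta-UAS-bla HEK293T in 2% charcoal-stripped FBS. Exposure: 16 hr at 37C. Substrate step: 2 h at room temperature.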
# [19] = target: Estrogen receptor beta (Homo sapiens) (UniProt Q92731); test: qHTS assay to identify small molecule antagonists of the estrogen receptor beta (ER-beta) signaling pathway (AID 1259378; active means well fitted inhibition curve with a large enough effect in the signal ratio in the repeat runs, not every such curve was filed as active; the % refers to the signal ratio; further: potency means the concentration at half of the fitted maximal effect)
# How it was run: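 ER-beta-UAS-bla HEK293T (GripTite) cells in 2% charcoal-stripped FBS medium were preincubated 6 hr at 37C, dosed with compound, then stimulated with 1 nM E2 (final) for 16 hr; beta-lactamase reporter read by B/G FRET fluorescence after 2 hr substrate loading.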
# Chain of Estrogen receptor beta (Homo sapiens) (Q92731 whole entry, looked up): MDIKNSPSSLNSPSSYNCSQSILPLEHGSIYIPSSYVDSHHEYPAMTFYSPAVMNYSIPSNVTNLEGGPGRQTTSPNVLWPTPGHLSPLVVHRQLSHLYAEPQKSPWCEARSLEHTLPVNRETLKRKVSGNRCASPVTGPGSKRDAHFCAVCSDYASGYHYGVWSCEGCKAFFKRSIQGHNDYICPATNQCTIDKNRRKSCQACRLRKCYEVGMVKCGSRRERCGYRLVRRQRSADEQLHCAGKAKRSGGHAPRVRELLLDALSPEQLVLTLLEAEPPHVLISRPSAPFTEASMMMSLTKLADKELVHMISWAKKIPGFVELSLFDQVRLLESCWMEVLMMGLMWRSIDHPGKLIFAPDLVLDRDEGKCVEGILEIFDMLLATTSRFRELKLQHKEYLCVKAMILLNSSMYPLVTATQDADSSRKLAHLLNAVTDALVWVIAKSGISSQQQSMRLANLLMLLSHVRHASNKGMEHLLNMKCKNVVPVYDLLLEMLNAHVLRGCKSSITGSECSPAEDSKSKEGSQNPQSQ
# Chain of Progesterone receptor (Homo sapiens) (P06401 whole entry, looked up): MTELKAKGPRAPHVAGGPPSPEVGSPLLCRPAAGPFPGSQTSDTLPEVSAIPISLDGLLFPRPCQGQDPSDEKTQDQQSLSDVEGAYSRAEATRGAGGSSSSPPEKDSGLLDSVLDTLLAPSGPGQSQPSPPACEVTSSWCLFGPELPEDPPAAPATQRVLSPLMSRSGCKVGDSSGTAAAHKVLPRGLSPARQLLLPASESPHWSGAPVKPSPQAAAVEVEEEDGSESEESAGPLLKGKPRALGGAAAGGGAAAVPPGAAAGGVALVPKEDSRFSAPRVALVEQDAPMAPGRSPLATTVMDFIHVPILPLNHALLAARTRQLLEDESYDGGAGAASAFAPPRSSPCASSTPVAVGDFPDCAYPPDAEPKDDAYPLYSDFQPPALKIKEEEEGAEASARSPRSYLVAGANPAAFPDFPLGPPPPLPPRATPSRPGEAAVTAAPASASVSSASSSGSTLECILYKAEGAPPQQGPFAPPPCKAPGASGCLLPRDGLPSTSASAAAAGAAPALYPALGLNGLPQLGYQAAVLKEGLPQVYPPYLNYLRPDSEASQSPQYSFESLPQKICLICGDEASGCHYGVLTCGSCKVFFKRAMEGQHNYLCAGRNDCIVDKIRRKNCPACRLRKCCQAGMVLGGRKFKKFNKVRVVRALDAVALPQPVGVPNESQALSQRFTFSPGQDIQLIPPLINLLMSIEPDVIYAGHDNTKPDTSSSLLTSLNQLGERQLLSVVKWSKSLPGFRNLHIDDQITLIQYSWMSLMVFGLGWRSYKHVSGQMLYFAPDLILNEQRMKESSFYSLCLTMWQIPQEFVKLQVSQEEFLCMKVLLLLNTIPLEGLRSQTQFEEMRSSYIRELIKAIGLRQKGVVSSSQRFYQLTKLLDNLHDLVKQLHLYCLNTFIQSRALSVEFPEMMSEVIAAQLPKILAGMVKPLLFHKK
# Chain of Androgen receptor (Homo sapiens) (P10275 whole entry, looked up): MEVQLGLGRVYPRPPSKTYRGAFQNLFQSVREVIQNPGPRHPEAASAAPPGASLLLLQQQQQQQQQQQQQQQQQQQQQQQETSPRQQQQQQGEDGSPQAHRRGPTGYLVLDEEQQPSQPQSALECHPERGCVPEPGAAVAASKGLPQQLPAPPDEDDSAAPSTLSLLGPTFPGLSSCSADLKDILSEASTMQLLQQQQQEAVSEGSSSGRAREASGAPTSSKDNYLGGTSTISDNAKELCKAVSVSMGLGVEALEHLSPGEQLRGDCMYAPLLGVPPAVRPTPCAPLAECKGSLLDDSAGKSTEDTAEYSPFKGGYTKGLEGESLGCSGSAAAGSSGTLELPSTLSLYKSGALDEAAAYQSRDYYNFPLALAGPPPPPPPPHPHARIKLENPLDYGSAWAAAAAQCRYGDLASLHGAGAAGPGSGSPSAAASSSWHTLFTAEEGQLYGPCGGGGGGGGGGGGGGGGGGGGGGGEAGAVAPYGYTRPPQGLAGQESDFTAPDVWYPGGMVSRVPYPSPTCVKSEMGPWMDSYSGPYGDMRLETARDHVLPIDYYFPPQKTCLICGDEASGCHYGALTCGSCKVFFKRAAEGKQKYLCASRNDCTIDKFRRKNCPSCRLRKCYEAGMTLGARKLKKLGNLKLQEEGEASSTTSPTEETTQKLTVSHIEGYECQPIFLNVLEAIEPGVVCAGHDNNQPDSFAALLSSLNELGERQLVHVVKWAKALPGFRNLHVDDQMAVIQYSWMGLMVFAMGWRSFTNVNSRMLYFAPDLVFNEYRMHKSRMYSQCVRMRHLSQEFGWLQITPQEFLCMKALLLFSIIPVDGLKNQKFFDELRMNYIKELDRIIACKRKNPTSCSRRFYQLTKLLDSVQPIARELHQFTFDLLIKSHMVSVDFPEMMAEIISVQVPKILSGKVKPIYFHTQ
# Chain of Estrogen receptor (Homo sapiens) (P03372 whole entry, looked up): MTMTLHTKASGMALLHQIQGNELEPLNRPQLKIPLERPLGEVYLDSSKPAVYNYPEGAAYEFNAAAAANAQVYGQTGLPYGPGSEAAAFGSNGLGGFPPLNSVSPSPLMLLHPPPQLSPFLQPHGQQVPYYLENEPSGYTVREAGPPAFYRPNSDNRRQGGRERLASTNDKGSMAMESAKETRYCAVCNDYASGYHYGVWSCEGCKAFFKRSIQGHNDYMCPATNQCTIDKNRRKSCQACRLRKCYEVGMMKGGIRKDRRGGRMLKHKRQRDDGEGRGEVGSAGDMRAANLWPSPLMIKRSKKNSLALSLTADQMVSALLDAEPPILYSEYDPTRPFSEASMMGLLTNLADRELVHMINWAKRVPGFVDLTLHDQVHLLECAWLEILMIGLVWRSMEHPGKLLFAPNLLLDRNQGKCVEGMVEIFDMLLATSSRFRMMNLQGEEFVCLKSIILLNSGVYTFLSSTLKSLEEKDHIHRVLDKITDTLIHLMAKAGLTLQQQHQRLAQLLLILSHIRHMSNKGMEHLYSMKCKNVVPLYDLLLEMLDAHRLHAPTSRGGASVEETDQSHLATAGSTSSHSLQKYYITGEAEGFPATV
# Chain of Thyrotropin receptor (Homo sapiens) (P16473 whole entry, looked up): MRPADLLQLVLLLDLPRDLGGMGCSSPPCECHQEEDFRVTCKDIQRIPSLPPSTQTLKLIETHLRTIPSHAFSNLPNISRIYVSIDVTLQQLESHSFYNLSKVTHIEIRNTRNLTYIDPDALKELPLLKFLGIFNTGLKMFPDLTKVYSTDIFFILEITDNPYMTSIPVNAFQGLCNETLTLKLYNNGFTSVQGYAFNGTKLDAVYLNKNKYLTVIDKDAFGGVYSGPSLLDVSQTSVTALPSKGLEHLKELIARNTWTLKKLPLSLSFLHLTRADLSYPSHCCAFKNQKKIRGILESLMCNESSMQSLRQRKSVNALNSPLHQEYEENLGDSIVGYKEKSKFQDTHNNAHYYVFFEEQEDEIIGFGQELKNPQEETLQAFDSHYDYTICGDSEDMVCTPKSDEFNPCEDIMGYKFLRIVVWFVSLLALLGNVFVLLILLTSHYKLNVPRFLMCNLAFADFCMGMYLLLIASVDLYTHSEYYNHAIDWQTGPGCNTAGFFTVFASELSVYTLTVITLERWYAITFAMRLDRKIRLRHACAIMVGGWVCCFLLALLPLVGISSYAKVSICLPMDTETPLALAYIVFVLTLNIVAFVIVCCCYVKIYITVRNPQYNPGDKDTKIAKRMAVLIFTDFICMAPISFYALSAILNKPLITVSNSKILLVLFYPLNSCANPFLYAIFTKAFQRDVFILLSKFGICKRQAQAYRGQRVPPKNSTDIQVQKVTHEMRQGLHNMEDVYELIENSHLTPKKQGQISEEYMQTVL
smiles,measurement,setting,value
O=C=NCc1cccc(CN=C=O)c1,"activity change, negative = inhibition",[1],2.93% [at 19 µM]
same,"activity change, negative = inhibition",[2],3.12% [at 19 µM]
same,"activity change, negative = cytotoxicity",[3],0.277% [at 19 µM]
same,"viability change, negative = cytotoxic",[4],4.73% [at 19 µM]
same,"viability change, negative = cytotoxic",[5],-1.32% [at 19 µM]
same,activity change,[6],"-1.18% [at 18.9 µM, stronger effect = higher value]"
same,"activity change, negative = inhibition",[7],11.1% [at 19 µM]
same,"activity change, negative = cytotoxicity",[8],-5.15% [at 19 µM]
same,"activity change, negative = cytotoxicity",[9],2.31% [at 19 µM]
same,"activity change, negative = cytotoxicity",[10],13% [at 19 µM]
same,activation,[11],0.099% [at 19 µM]
same,cAMP activity change,[12],-0.613% [at 18.9 µM]
same,"activity change, negative = inhibition",[13],2.52% [at 19 µM]
same,"activity change, negative = cytotoxicity",[14],1.12% [at 19 µM]
same,activation,[15],-0.779% [at 19 µM]
same,"activity change, negative = inhibition",[16],0.417% [at 18.9 µM]
CCCCCCCCCCCCCc1ccccc1,Potency,[1],inactive
same,Potency,[2],inactive
same,Potency,[3],inactive
same,Potency,[4],inactive
same,Potency,[5],inactive
same,Potency,[6],inactive
same,Potency,[7],inactive
same,Potency,[8],inactive
same,Potency,[9],inactive
same,Potency,[10],inactive
same,Potency,[11],inactive
same,outcome,[12],inactive
same,Potency,[13],inactive
same,Potency,[14],inactive
same,outcome,[15],inactive
same,Potency,[16],inactive
NC(=O)c1ccccc1N,Potency,[1],inactive
same,Potency,[2],inactive
same,Potency,[3],inactive
same,Potency,[4],inactive
same,Potency,[5],inactive
same,Potency,[6],inactive
same,Potency,[7],inactive
same,Potency,[9],inactive
same,Potency,[17],inactive
same,Potency,[10],inactive
same,Potency,[11],inactive
same,outcome,[12],inactive
same,Potency,[13],inactive
same,Potency,[14],inactive
same,outcome,[15],inactive
same,Potency,[16],inactive
CCCCCCCC(=O)OCC,Potency,[1],inactive
same,Potency,[2],inactive
same,Potency,[3],inactive
same,Potency,[4],inactive
same,Potency,[5],inactive
same,Potency,[6],inactive
same,Potency,[7],inactive
same,Potency,[8],inactive
same,Potency,[9],inactive
same,Potency,[17],inactive
same,Potency,[11],inactive
same,outcome,[12],inactive
same,Potency,[13],inactive
same,Potency,[14],inactive
same,outcome,[15],inactive
same,Potency,[16],inactive
NC(=O)c1nc(-c2cccc(-c3cc(F)ccc3OCC(F)(F)C(F)(F)F)c2)n[nH]1,Potency,[1],54.5 µM (active)
same,Potency,[2],inactive
same,Potency,[3],inactive
same,Potency,[5],inactive
same,Potency,[7],3.06 µM (active)
same,Potency,[8],inactive
same,Potency,[9],61.1 µM (active)
same,Potency,[17],inactive
same,Potency,[11],inactive
same,outcome,[12],inactive
same,Potency,[16],34.4 µM (active)
CCC(=O)OCCc1ccccc1,Potency,[1],inactive
same,Potency,[2],inactive
same,Potency,[3],inactive
same,Potency,[6],inactive
same,Potency,[18],inactive
same,Potency,[19],inactive
same,Potency,[8],inactive
same,Potency,[9],inactive
same,Potency,[10],inactive
same,Potency,[11],inactive
same,outcome,[12],inactive
same,Potency,[14],inactive
same,outcome,[15],inactive
C[C@]12CC[C@H]3C(=CCc4cc(O)ccc43)[C@@H]1CCC2=O,Potency,[1],inactive
same,Potency,[2],inactive
same,Potency,[3],inactive
same,Potency,[4],inactive
same,Potency,[6],inactive
same,Potency,[7],21.7 µM (active)
same,Potency,[9],27.3 µM (active)
same,Potency,[17],5.45 µM (active)
same,Potency,[10],30.6 µM (active)
same,outcome,[12],inactive
same,Potency,[14],inactive
Oc1ccc(-c2ccccc2)c(Cl)c1,Potency,[1],inactive
same,Potency,[2],inactive
same,Potency,[3],inactive
same,Potency,[6],inactive
same,Potency,[7],inactive
same,Potency,[19],21.7 µM (active)
same,Potency,[9],27.3 µM (active)
same,Potency,[10],inactive
same,Potency,[11],inactive
same,outcome,[12],inactive
same,Potency,[13],inactive
same,Potency,[14],inactive
